TIM10 inh = TIM10 yeast growth inhibition. S. cerevisiae TIM10 strain growth, BacTiter-Glo luminescence, 24 h. inhibition, % at 10 µM. actives 1.4% (n = 330,000). AID 463195;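 active means inhibition of 40% or more at the single tested concentration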;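 further: wild-type TIM10 isogenic control strain grown at permissive 25 °C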
NLRP3 yeast inh = inhibitors of NALP3 inflammasome in yeast. actives 0.39% (n = 330,000). inhibition, % at 10 µM. AID 2825. Yeast reconstituted NLRP3/ASC/caspase-1, beta-gal luminescence, 24 h;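 active means inhibition of 50% or more; inactive means inhibition below 50%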
NALP1 inh = inhibitors of NALP1 inflammasome in yeast | AID 2071 | inhibition, % at 10 µM | actives 0.61% (n = 280,000) | S. cerevisiae NALP1/ASC/caspase-1 growth, X-gal OD620, 72 h; in the data active means inhibition mostly above about 24%, no sharp cut-off; inactive means mostly below about 32%
tim23-1 inh = growth inhibitors of tim23-1 mutant yeast; S. cerevisiae tim23-1 growth, BacTiter-Glo luminescence, 24 h; inhibition, % at 20 µM; actives 1.3% (n = 330,000); AID 463212;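 active means growth inhibition of the mutant yeast at or above 50%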;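 further: temperature-sensitive mutant grown at 25 °C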
tim10-1 inh = tim10-1 yeast growth inhibition. S. cerevisiae tim10-1 ts strain growth, BacTiter-Glo, 24 h. inhibition, % at 20 µM. actives 2.2% (n = 330,000). AID 463190;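 active means inhibition of at least 40%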;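 further: mutant grown at 25 °C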
tim10-1 confirm = tim10-1 yeast growth inhibition, confirmed | actives 56% (n = 7,400) | shares compounds with tim10-1 inh | S. cerevisiae tim10-1 ts strain growth, BacTiter-Glo, 24 h | inhibition, % at 20 µM | AID 463213;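 active means inhibition of yeast growth at or above a set limit in either of two repeat tests at 20 µM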;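 further: tim10-1 mutant grown at permissive 25 °C to find synthetic lethal compounds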
tim10 confirm = TIM10 yeast growth inhibition, confirmed; actives 63% (n = 4,600); AID 463215; shares compounds with TIM10 inh; inhibition, % at 10 µM; S. cerevisiae tim10 strain growth, BacTiter-Glo luminescence, 24 h;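 active means inhibition of yeast growth at or above a set limit in either of two replicates at 10 µM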; further: this counterscreen used the strain with wild-type TIM10
tim23-1 conf = confirmation of tim23-1 mutant yeast growth inhibitors; S. cerevisiae tim23-1 growth, BacTiter-Glo luminescence, 24 h; inhibition, % at 20 µM; shares compounds with tim23-1 inh; actives 83% (n = 4,400);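 active means inhibition above about 39% in either of two replicate wells at 20 µM, limit read from the data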;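 further: temperature-sensitive tim23-1 mutant grown at 25 °C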
Each line names hits and unclear results; the compound was inactive in the other large screens (follow-up assays come after a bar, where shown). Hits are enriched below; roughly 4.1% of the tested compounds scored in any of these assays.

CCOc1ccc2nc(SC3CC(=O)N(c4ccc(OC)cc4)C3=O)sc2c1 (stereo unspecified)	none
Cc1ccc2c(c1)c(C1=c3ccccc3=NC1=O)c(O)n2C	TIM10 inh 41.2, tim23-1 inh 52.1, tim10-1 inh 50.1 | tim10-1 confirm 33.3 | tim10 confirm 50.3 | tim23-1 conf 64.3
Cc1ccc(C2CC(c3cccs3)=NN2C(=O)CSC2=NN3CCCC(=O)N=C3S2)cc1 (stereo unspecified)	TIM10 inh 45, tim23-1 inh 57, tim10-1 inh 50 | tim10-1 confirm 44 | tim10 confirm 40 | tim23-1 conf 60
Cc1nc([N+](=O)[O-])c(Br)n1CC(=O)c1ccc2ccccc2c1	TIM10 inh 54, tim10-1 inh 59 | tim10-1 confirm 67 | tim10 confirm 55
CC1(C)CC(=O)C2=C(C1)Oc1nc3ccccc3cc1C2C(C#N)C#N (stereo unspecified)	TIM10 inh 54, tim23-1 inh 63, tim10-1 inh 61 | tim10-1 confirm 59 | tim10 confirm 63 | tim23-1 conf 68
O=C(c1ccc([N+](=O)[O-])cc1[N+](=O)[O-])n1cnc2ccccc21	TIM10 inh 59, tim23-1 inh 73, tim10-1 inh 69 | tim10-1 confirm 76 | tim10 confirm 52 | tim23-1 conf 84
CCC(=O)Oc1oc(-c2ccccc2)nc1C=Nc1ccc(C)cc1	none
CC(C)c1ccc(O)c(NC(=S)NC(=O)CCc2ccccc2)c1	none
CCC(=O)NC(c1ccco1)c1cc(Cl)c2cccnc2c1O (stereo unspecified)	none | tim10-1 confirm inactive
CC(C)n1nc(C(=O)Nc2nnc(C3CC3)s2)c2ccccc2c1=O	none
CCN(CC)c1ccc(/C=N/NC(=O)c2nnn(-c3nonc3N)c2C(C)C)c(O)c1	TIM10 inh 60, tim23-1 inh 62, tim10-1 inh 72 | tim10-1 confirm inactive | tim10 confirm 66 | tim23-1 conf 61
COc1cccc(CN(C)Cc2nc(Cc3ccccc3Cl)no2)c1	none
N/C(=N\OC(=O)c1ccc(=O)n(Cc2ccc(Cl)cc2)c1)c1ccccn1	TIM10 inh 53.7, tim23-1 inh 52.9, tim10-1 inh 67.2 | tim10-1 confirm 60.0 | tim10 confirm 53.1 | tim23-1 conf 48.0
CN(C)c1ccc(/C=N\NC(=S)SCN2C(=O)C3CCC(C)(C2=O)C3(C)C)cc1 (stereo unspecified)	TIM10 inh 53, tim23-1 inh 53, tim10-1 inh 61 | tim10-1 confirm 52 | tim10 confirm inactive | tim23-1 conf 47
CC(=O)Oc1ccc(N(C(C)=O)S(=O)(=O)c2ccc(C)cc2C)c2ccccc12	none
O=C(Nc1ccccc1Cl)c1ccccc1Oc1ccc(C(F)(F)F)cc1[N+](=O)[O-]	tim23-1 inh 56, tim10-1 inh 44 | tim10-1 confirm 36 | tim23-1 conf 51
COCc1[nH]nc2c1C(c1ccsc1)C(C#N)=C(N)O2 (stereo unspecified)	none
O=C1C2C(c3ccccc3)CC=CC2[C@H](c2ccc(C(F)(F)F)cc2)N1Cc1ccccc1 (stereo partly specified)	TIM10 inh 75, tim23-1 inh 65, tim10-1 inh 66 (no result: NALP1 inh) | tim10-1 confirm 52 | tim10 confirm 44 | tim23-1 conf 66
COc1cc2[nH]c(=O)c(C(=O)NCCCN3CCOCC3)c(O)c2cc1OC	none
CCCCCCO	none (no result: NALP1 inh)
CC(=O)c1ccc(OCCOc2ccc([N+](=O)[O-])cc2)cc1	none
Cc1ccc(Cc2nc(-c3ccccn3)no2)cc1	none
COc1ccc(S(=O)(=O)Nc2ccc(C)cn2)cc1	none
Cc1cc(=O)[nH]c(SCC(=O)N2CCCC(C)C2)n1 (stereo unspecified)	none
NC(=S)N/N=C/c1ccccc1OCCSc1ccc(Cl)cc1	TIM10 inh 57, tim23-1 inh 54, tim10-1 inh 43 | tim10-1 confirm 32 | tim10 confirm inactive | tim23-1 conf inactive
O=C(NC(=S)NCc1ccccc1)c1ccccc1F	tim23-1 inh 51.3, tim10-1 inh 40.1 | tim10-1 confirm 26.9 | tim23-1 conf inactive
Cc1cccc(/C(N)=N/OC(=O)c2cccs2)c1	TIM10 inh 79.0, tim23-1 inh 81.3, tim10-1 inh 64.6 | tim10-1 confirm 56.6 | tim10 confirm 72.7 | tim23-1 conf 75.5
COc1ccc(/C=N/n2c(C3CCCCC3)n[nH]c2=S)c(OC)c1	tim23-1 inh 58, tim10-1 inh 40 | tim10-1 confirm inactive | tim23-1 conf 48
COc1cccc(CN2c3ccc(Br)cc3C(=O)CS2(=O)=O)c1	tim23-1 inh 56.9, tim10-1 inh 40.5 (no result: NALP1 inh) | tim10-1 confirm 38.2 | tim23-1 conf 59.8
Cc1ccc(CNC(=O)Cc2csc(Nc3nc(=S)[nH]c4ccccc34)n2)cc1	none | tim10-1 confirm inactive
O=C(Nc1nc2ccccc2s1)C1CC(=O)N(c2ccc(Br)cc2)C1 (stereo unspecified)	TIM10 inh 45.9, tim23-1 inh 72.7, tim10-1 inh 49.3 | tim10-1 confirm 37.1 | tim10 confirm 36.3 | tim23-1 conf 74.3
CN1CCCC2(CCCN(Cc3nc(Cc4cccc(C(F)(F)F)c4)no3)C2)C1 (stereo unspecified)	none
Cc1cccc(CN2CCSc3sccc3C2=O)c1	none
N/C(Cc1ccc(Cl)cc1Cl)=N\OC(=O)Cc1cccs1	TIM10 inh 49.0, tim10-1 inh 47.5 | tim10-1 confirm 38.5 | tim10 confirm inactive
CCOC(=O)C1CCCN(C(=S)NC(=O)c2cc(Br)ccc2Cl)C1 (stereo unspecified)	tim23-1 inh 55, tim10-1 inh 40 (no result: NALP1 inh) | tim10-1 confirm inactive | tim23-1 conf 44
COC(=O)C[C@H]1c2ccccc2S(=O)(=O)N1c1cccc(OC)c1	none (no result: NALP1 inh)
CN(C)c1ccc(N=Nc2nc3ccccc3n2C)cc1	TIM10 inh 82, tim23-1 inh 87, tim10-1 inh 65 (no result: NALP1 inh) | tim10-1 confirm 74 | tim10 confirm 73 | tim23-1 conf 82
COc1ccc([N+](=O)[O-])c(S(=O)(=O)c2ccc(Cl)cc2)n1	TIM10 inh 83.5, tim23-1 inh 52.6, tim10-1 inh 74.5 | tim10-1 confirm 73.3 | tim10 confirm 93.6 | tim23-1 conf 85.5
COc1ccc2nc(C)cc(Sc3nc4ccccc4s3)c2c1	none
COc1ccc(CN(C2CC2)S(=O)(=O)c2ccccc2Br)cc1	none (no result: NLRP3 yeast inh, NALP1 inh)
CN(C)CCCN(C(=O)c1ccc(S(=O)(=O)N2CCOCC2)cc1)c1nc2ccc(F)cc2s1	none
O=C(COc1ccc(Br)cc1Cl)NC(=O)NC1CCCC1	tim23-1 inh 56.0, tim10-1 inh 41.5 (no result: NALP1 inh) | tim10-1 confirm 40.9 | tim23-1 conf 54.6
